From PubChem BioAssay (NCATS)
Results filed as inconclusive are left out. Calls of active or inactive are those of the source. Calls come from the whole dose curve; as a rule, active = well fitted curve in the direction sought with a large enough effect; inconclusive = small, poorly fitted or top-dose-only effect, or another doubt; inactive = no such curve, though single readings can be large; an effect the other way counts as inactive or inconclusive.

Columns and labels:
[1] = qHTS of pediatric cancer cell lines to identify multiple opportunities for drug repurposing: Primary screen for LAN-5 cells (AID 1347100); note: potency is the fitted concentration of half-maximal effect
Outline: (§1)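 Cells (500-1,000/well) rested 5 h, then received compounds for 48 h; metabolically active cells were measured by CellTiter-Glo luminescence. Final concentrations spanned up to 46 µM (MIPE, 11-point) or 0.59 nM-46 µM (NPC, 8-point) in primary screens, 11-point in follow-ups.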

[2] = qHTS of pediatric cancer cell lines to identify multiple opportunities for drug repurposing: Primary screen for BT-12 cells (AID 1347101); note: nearly all actives have a fitted effect of over 25% in size; note: potency is the fitted concentration of half-maximal effect
Outline: as §1

[3] = qHTS of pediatric cancer cell lines to identify multiple opportunities for drug repurposing: Primary screen for Rh18 cells (AID 1347102); note: nearly all actives have a fitted effect of over 65% in size; note: potency is the fitted concentration of half-maximal effect
Outline: as §1

[4] = qHTS of pediatric cancer cell lines to identify multiple opportunities for drug repurposing: Primary screen for RD cells (AID 1347104); note: nearly all actives have a fitted effect of over 55% in size; note: potency is the fitted concentration of half-maximal effect
Outline: (§2)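 Cells plated at 500-1,000/well in growth medium, compounds added after 5 h. MIPE tested at 11 points (from 0.78 nM), NPC at 8 points (from 0.59 nM). CellTiter-Glo luminescence after 48 h; concentration-response curves from primary screen.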

[5] = qHTS of pediatric cancer cell lines to identify multiple opportunities for drug repurposing: Primary screen for control Hh wild type fibroblast cells (AID 1347106);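 note: series mostly up to about 46 µM; a drop in luminescence marks cytotoxicity and a rise apparent proliferation; nearly all actives have a fitted effect of over 55% in size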
Outline: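 Cells (500-1,000/well) in growth media were settled 5 h at 37 degrees C, then given compounds for 48 h. Viability was read as CellTiter-Glo luminescence. Primary runs used MIPE at 11 points (0.78 nM-46 µM) and NPC at 8 points (0.59 nM-46 µM); follow-ups used 11 points.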

[6] = qHTS of pediatric cancer cell lines to identify multiple opportunities for drug repurposing: Primary screen for Rh30 cells (AID 1347107); note: series mostly up to about 46 µM; nearly all actives have a fitted effect of over 75% in size
Outline: as §1

[7] = qHTS of pediatric cancer cell lines to identify multiple opportunities for drug repurposing: Primary screen for Rh41 cells (AID 1347108); note: nearly all actives have a fitted effect of over 70% in size; note: potency is the fitted concentration of half-maximal effect
Outline: as §2

[8] = qHTS of pediatric cancer cell lines to identify multiple opportunities for drug repurposing: Primary screen for MG 63 (6-TG R) cells (AID 1347105); note: nearly all actives have a fitted effect of over 50% in size
Outline: as §2

[9] = qHTS of pediatric cancer cell lines to identify multiple opportunities for drug repurposing: Primary screen for OHS-50 cells (AID 1347103); note: nearly all actives have a fitted effect of over 40% in size; note: potency is the fitted concentration of half-maximal effect
Outline: as §1

[10] = qHTS of pediatric cancer cell lines to identify multiple opportunities for drug repurposing: Confirmatory screen for NB1643 cells (AID 1347109); note: potency is the fitted concentration of half-maximal effect; nearly all actives have a fitted effect of over 45% in size
Outline: as §1

[11] = qHTS of pediatric cancer cell lines to identify multiple opportunities for drug repurposing: Confirmatory screen for A673 cells (AID 1347110);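 note: potency is the fitted concentration of half-maximal effect; cells exposed to compound for 48 h before the viability read; nearly all actives have a fitted effect of over 65% in size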
Outline: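 qHTS titration format: primary MIPE 0.78 nM-46 µM (11 pts), NPC 0.59 nM-46 µM; confirmation 11 pts. 48 h, CTG luminescence.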

[12] = qHTS of pediatric cancer cell lines to identify multiple opportunities for drug repurposing: Confirmatory screen for SK-N-MC cells (AID 1347111);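 note: potency is the fitted concentration of half-maximal effect; cells exposed to compound for 48 h before the readout; nearly all actives have a fitted effect of over 70% in size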
Outline: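 Seed 500-1,000 cells/well; rest 5 h at 37 degrees C. Pin-transfer compounds, 11-point titration. Incubate 48 h. Add CellTiter-Glo, 15 min RT, read luminescence.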

[13] = qHTS of pediatric cancer cell lines to identify multiple opportunities for drug repurposing: Confirmatory screen for BT-12 cells (AID 1347112); note: potency is the fitted concentration of half-maximal effect; nearly all actives have a fitted effect of over 55% in size
Outline: as §1

[14] = qHTS of pediatric cancer cell lines to identify multiple opportunities for drug repurposing: Confirmatory screen for LAN-5 cells (AID 1347113); note: potency is the fitted concentration of half-maximal effect; nearly all actives have a fitted effect of over 65% in size
Outline: as §1

[15] = qHTS of pediatric cancer cell lines to identify multiple opportunities for drug repurposing: Confirmatory screen for DAOY cells (AID 1347114); note: potency is the fitted concentration of half-maximal effect; nearly all actives have a fitted effect of over 65% in size
Outline: (§3)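 Viability measured as metabolically active cells via CellTiter-Glo luminescence following 48 hours of compound exposure, 11-point dilutions in confirmatory testing. 500-1,000 cells/well plated 5 hours before dosing; controls were DMSO and 2.3 µM bortezomib.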

[16] = qHTS of pediatric cancer cell lines to identify multiple opportunities for drug repurposing: Confirmatory screen for SJ-GBM2 cells (AID 1347116); note: potency is the fitted concentration of half-maximal effect; nearly all actives have a fitted effect of over 60% in size
Outline: as §3

[17] = qHTS of pediatric cancer cell lines to identify multiple opportunities for drug repurposing: Confirmatory screen for BT-37 cells (AID 1347117); note: potency is the fitted concentration of half-maximal effect; nearly all actives have a fitted effect of over 55% in size
Outline: as §1

[18] = qHTS of pediatric cancer cell lines to identify multiple opportunities for drug repurposing: Confirmatory screen for MG 63 (6-TG R) cells (AID 1347119)
Outline: as §1

[19] = qHTS of pediatric cancer cell lines to identify multiple opportunities for drug repurposing: Confirmatory screen for control Hh wild type fibroblast cells (AID 1347121); note: potency is the fitted concentration of half-maximal effect; nearly all actives have a fitted effect of over 70% in size
Outline: as §1

[20] = qHTS of pediatric cancer cell lines to identify multiple opportunities for drug repurposing: Confirmatory screen for Rh41 cells (AID 1347123);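 note: potency is the fitted concentration of half-maximal effect; 48 h compound exposure; nearly all actives have a fitted effect of over 60% in size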
Outline: as §1

Measured: Potency

Nc1ccc(Cl)cc1C(=O)c1ccccc1F
inactive: [1] | [2] | [3] | [4] | [5] | [6] | [7]

Cc1nc2ccccc2c(=O)n1-c1ccccc1Cl
inactive: [1] | [2] | [3] | [4] | [5] | [6] | [7]

C[C@]12CC[C@H]3[C@@H](CCC4=CC(=O)CC[C@@H]43)[C@@H]1CC[C@@H]2O
inactive: [1] | [2] | [3] | [4] | [8] | [5] | [6]

CCCN(CCC)CCc1c[nH]c2ccccc12
inactive: [1] | [2] | [3] | [8] | [5] | [6]

CCN(CC)Cc1nccn1-c1ccc([N+](=O)[O-])cc1C(=O)c1ccccc1Cl
inactive: [1] | [2] | [3] | [4] | [8] | [5] | [6]

CC(C)=CCN1CC[C@@]2(C)c3cc(O)ccc3C[C@@H]1[C@@H]2C
inactive: [1] | [2] | [3] | [8] | [5] | [6] | [7]

CCN(CC)CCOC(=O)C(C)(c1ccccc1)c1ccccc1
inactive: [1] | [2] | [3] | [4] | [8] | [5] | [6]

O=C(CBr)Nc1ccc(Cl)cc1C(=O)c1ccccc1F
inactive: [1] | [2] | [3] | [4] | [8] | [5] | [6] | [7]

CC[n+]1c(-c2ccccc2)c2cc(N)ccc2c2ccc(N)cc21
active: [1] 0.944 µM | [2] 3.09 µM | [3] 11.9 µM | [9] 1.55 µM | [4] 13.3 µM | [7] 3.35 µM | [10] 11.7 µM | [11] 3.29 µM | [12] 2.08 µM | [13] 1.47 µM | [14] 0.928 µM | [15] 13.1 µM | [16] 3.69 µM | [17] 1.04 µM | [18] 5.85 µM | [19] 9.27 µM | [20] 1.65 µM

CC(Cc1ccccc1)NCc1ccccc1Cl (stereo not drawn)
inactive: [1] | [2] | [3] | [4] | [8] | [5] | [6] | [7]

CN1CCC(N(Cc2ccccc2)c2ccccc2)CC1
inactive: [1] | [2] | [3] | [8] | [5] | [6] | [7]

C#C[C@]1(O)C=C[C@H]2[C@@H]3CCC4=CC(=O)CC[C@@H]4[C@H]3CC[C@@]21CC
inactive: [1] | [2] | [3] | [4] | [8] | [5] | [6] | [7]

O=C1NCN(c2ccccc2)C12CCN(CCCOc1ccc(F)cc1)CC2
active: [2] 11 µM | [9] 27.6 µM
inactive: [1] | [8] | [5] | [6] | [7]

CC(C)=C[C@@H]1[C@@H](C(=O)OCc2coc(Cc3ccccc3)c2)C1(C)C
inactive: [1] | [2] | [3] | [4] | [5] | [6] | [7]

CN1C[C@@H](NS(=O)(=O)N(C)C)C[C@@H]2c3cccc4c3c(cn4C)C[C@H]21
inactive: [1] | [2] | [3] | [4] | [8] | [5] | [6] | [7]

CN1C2CCC(C)(C)C1CC(OC(=O)C(O)(c1cccs1)c1cccs1)C2 (stereo not drawn)
inactive: [1] | [2] | [3] | [4] | [8] | [5] | [6]

CN1CCc2cc(Cl)c(O)cc2[C@H]2c3ccccc3CC[C@@H]21
inactive: [1] | [2] | [3] | [4] | [8] | [5] | [6]

CC(CC(C(N)=O)(c1ccccc1)c1ccccc1)N(C)C (stereo not drawn)
inactive: [1] | [2] | [3] | [4] | [8] | [5] | [6] | [7]

Cc1cccc(Cc2cnc[nH]2)c1C
inactive: [1] | [2] | [3] | [4] | [8] | [5] | [6] | [7]

CNC(C)Cc1ccc2c(c1)OCO2 (stereo not drawn)
inactive: [1] | [2] | [3] | [9] | [8] | [5] | [6]

C#C[C@]1(O)CC[C@H]2[C@@H]3CCC4=CC(=O)CCC4=C3C=C[C@@]21CC
inactive: [1] | [8] | [5]
